According to PubChem BioAssay (NCI):
This is part of a sample that, as a whole, favours compounds with a hit. Of some 83,000 tested, about 20% had one in any assay.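 Plates (96-well) were seeded with cells, treated with compound at one concentration, and incubated for 48 hours before percent growth was determined.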 Calls of active or inactive are those of the source. Rule for the calls: active = growth percent below 10; inactive = the rest.

Legend:
Assay in all cases: NCI-60 one-dose screen, 48 h (100 = growth as untreated, 0 = no growth, -100 = all killed)
Settings in all cases: 10 µM unless noted
T-47D breast = tested on: T-47D breast
BT-549 breast = tested on: BT-549 breast
MDA-MB-435 melanoma = tested on: MDA-MB-435 melanoma
SW-620 colon = tested on: SW-620 colon
MCF7 breast = tested on: MCF7 breast
HCT-116 colon = tested on: HCT-116 colon
HCC-2998 colon = tested on: HCC-2998 colon
KM12 colon = tested on: KM12 colon

Measured: growth

COc1cc(/C=C/c2cn[nH]c2-c2ccc(C)cc2)cc(OC)c1OC
inactive: T-47D breast 22.2% | BT-549 breast 32.9% | SW-620 colon 19.7% | MCF7 breast 13.1% | HCT-116 colon 11.7% | HCC-2998 colon 78.8% | KM12 colon 29.9%
active: MDA-MB-435 melanoma -16.2%

Cc1cccc(N2C(=O)/C(=C/C(Cl)=C/c3ccc([N+](=O)[O-])cc3)SC2=S)c1C
inactive: MDA-MB-435 melanoma 10.4% | MCF7 breast 15.2% | HCC-2998 colon 42% | KM12 colon 19.3%
active: T-47D breast 5.42% | BT-549 breast 3.15% | SW-620 colon 0.401% | HCT-116 colon -38.8%

Nc1cc(-c2ccc(Cl)cc2)nn1-c1nnc(/C=C/c2ccco2)c(=O)[nH]1
inactive: T-47D breast 62.7% | BT-549 breast 72% | MDA-MB-435 melanoma 62.8% | SW-620 colon 49.3% | MCF7 breast 45.9% | HCT-116 colon 41% | HCC-2998 colon 48.5% | KM12 colon 56%

ClCCn1cnc2c(SCc3ccccc3)ncnc21
inactive: T-47D breast 73.8% | BT-549 breast 70.4% | MDA-MB-435 melanoma 51.8% | SW-620 colon 39.4% | MCF7 breast 42.5% | HCT-116 colon 31.5% | HCC-2998 colon 57.4% | KM12 colon 53.2%

N=C(N)c1ccc(-c2ccc(-c3ccccc3)o2)o1
active: MDA-MB-435 melanoma -32.9% | SW-620 colon 1.14%
inactive: T-47D breast 32.8% | BT-549 breast 64.6% | MCF7 breast 20.6% | HCT-116 colon 19.4% | HCC-2998 colon 46.9% | KM12 colon 16.6%

COc1ccc(/C=C(/C(=O)N2CCNCC2)c2cc(OC)c(OC)c(OC)c2)cc1O
inactive: T-47D breast 31.6% | BT-549 breast 58.5% | SW-620 colon 35.1% | MCF7 breast 23% | HCT-116 colon 19.8% | HCC-2998 colon 78.4% | KM12 colon 21.3%
active: MDA-MB-435 melanoma -45%

C(=C(\C1=NCCN1)n1ccc2ccccc21)/c1ccccc1
inactive: T-47D breast 90.3% | BT-549 breast 107% | MDA-MB-435 melanoma 97.7% | SW-620 colon 89.8% | MCF7 breast 84.5% | HCT-116 colon 94% | HCC-2998 colon 103% | KM12 colon 99.4%

COC12C=C/C(=C(/C(=O)OCCSc3ccnn3C)C(=O)CCCCCCCCC3(OC)C=C/C(=C(/C(=O)OCCSc4ccnn4C)C(=O)CCCCCCCC1)O3)O2
inactive: T-47D breast 33.2% | SW-620 colon 18.5% | MCF7 breast 14.7%
active: BT-549 breast -22.7% | MDA-MB-435 melanoma -3.93% | HCT-116 colon -38.5% | HCC-2998 colon -86.1% | KM12 colon -57.6%

CC(=O)c1sc(-c2ccc(F)cc2)cc1O
inactive: T-47D breast 98.4% | BT-549 breast 93.8% | MDA-MB-435 melanoma 96.1% | SW-620 colon 106% | MCF7 breast 94.5% | HCT-116 colon 95.3% | HCC-2998 colon 103% | KM12 colon 95.6%

O=C(Nc1ccccc1O)c1ccc(CNc2ccnc(C(F)(F)F)c2)cc1
inactive: T-47D breast 32.1% | BT-549 breast 47.4% | MDA-MB-435 melanoma 45.3% | SW-620 colon 72.8% | MCF7 breast 50.1% | HCT-116 colon 42.2% | HCC-2998 colon 99.6% | KM12 colon 62.6%

O=C(NCCCCCCNC(=O)OCc1ccc2c(Cl)cc(Cl)c(O)c2n1)OCc1ccc2c(Cl)cc(Cl)c(O)c2n1
active: T-47D breast -48.5% | BT-549 breast -14.4% | MDA-MB-435 melanoma -82.9% | SW-620 colon -62.8% | MCF7 breast -36.7% | HCT-116 colon -54.7% | HCC-2998 colon -88.3% | KM12 colon -74.6%

CC1(/C=C/c2ccc(-c3ccccc3)cc2)CCn2cnc3ncnc(c32)N1O (stereo not drawn)
active: MCF7 breast 8.15%
inactive: T-47D breast 37.8% | BT-549 breast 17% | MDA-MB-435 melanoma 28.4% | SW-620 colon 28.2% | HCT-116 colon 20.2% | HCC-2998 colon 32.3% | KM12 colon 26%

Cc1ccc(-c2csc(NC(=O)CSc3nc(N)cc(N)n3)n2)cc1
inactive: T-47D breast 19.6% | BT-549 breast 52.1% | MDA-MB-435 melanoma 63.2% | SW-620 colon 93.6% | MCF7 breast 50.6% | HCT-116 colon 41.8% | HCC-2998 colon 86.8% | KM12 colon 77.5%

CC1=Nc2cnc(Nc3ccc(N4CCCCC4)cc3)nc2Nc2ccccc21
inactive: T-47D breast 46.9% | BT-549 breast 42.5% | MDA-MB-435 melanoma 89.7% | SW-620 colon 96% | MCF7 breast 72.5% | HCT-116 colon 59% | HCC-2998 colon 106% | KM12 colon 54.9%

CS(=O)(=O)Nc1cc(-c2ccc3ncnc(Nc4ccc5c(cnn5Cc5ccncc5)c4)c3c2)cnc1Cl
inactive: BT-549 breast 16.1% | MDA-MB-435 melanoma 63.2% | SW-620 colon 68.6% | MCF7 breast 31.3% | HCT-116 colon 75.2% | HCC-2998 colon 73.7% | KM12 colon 93.4%
active: T-47D breast 2.48%

COc1cccc(-c2cn3nc(-c4cn(C)c5ccccc45)sc3n2)c1
inactive: T-47D breast 89.9% | BT-549 breast 102% | MDA-MB-435 melanoma 36.5% | SW-620 colon 89.7% | MCF7 breast 79.5% | HCT-116 colon 91.7% | HCC-2998 colon 93.5% | KM12 colon 72.6%

O=C1CCCC1[n+]1ccccc1 (stereo not drawn)
inactive: T-47D breast 43.5% | BT-549 breast 84.3% | MDA-MB-435 melanoma 106% | SW-620 colon 117% | MCF7 breast 93% | HCT-116 colon 79.6% | HCC-2998 colon 107% | KM12 colon 97.6%

Clc1ccc(-c2nc(C(Cl)Cl)nc3cc(-c4ccccc4)nn23)cc1
active: SW-620 colon -5.43% | HCC-2998 colon -53.7% | KM12 colon 3.35%
inactive: T-47D breast 55.3% | BT-549 breast 89% | MDA-MB-435 melanoma 37.9% | MCF7 breast 24.8% | HCT-116 colon 23.1%

COc1ccc(C2[C@@H](Cl)C(=O)N2c2cc(OC)c(OC)c(OC)c2)cc1Cl (stereo partly drawn)
inactive: T-47D breast 43.3% | SW-620 colon 21.9% | MCF7 breast 14.4% | HCC-2998 colon 22.8% | KM12 colon 16.3%
active: BT-549 breast -19.1% | MDA-MB-435 melanoma -20.7% | HCT-116 colon -9.69%

COc1cc2ncnc(Nc3ccc(F)c(Cl)c3)c2cc1OCC(=O)N1CCOCC1
inactive: T-47D breast 53.5% | BT-549 breast 98.5% | MDA-MB-435 melanoma 102% | SW-620 colon 102% | MCF7 breast 83.9% | HCT-116 colon 84% | HCC-2998 colon 94.3% | KM12 colon 94.4%

CSc1ccc2c3c(n(CCCn4ccnc4)c(=O)c2c1)-c1ccccc1C3=O
active: MCF7 breast 9.87%
inactive: T-47D breast 15.9% | BT-549 breast 63.4% | MDA-MB-435 melanoma 64.6% | SW-620 colon 31.5% | HCT-116 colon 10.6% | HCC-2998 colon 75.9% | KM12 colon 45.4%

CN(C)CCCn1c2c(c3cnccc3c1=O)C(=O)c1ccccc1-2
active: T-47D breast -5.32% | BT-549 breast 6.92% | MDA-MB-435 melanoma 3.83% | SW-620 colon -6.01% | MCF7 breast -3.97% | HCT-116 colon -12.6% | HCC-2998 colon 3.98% | KM12 colon 3.16%

Nc1nc(N(Cc2ccccc2)c2ccccc2)c2cn[nH]c2n1
inactive: T-47D breast 44.4% | BT-549 breast 68.2% | SW-620 colon 25% | MCF7 breast 43.8% | HCT-116 colon 40.9% | HCC-2998 colon 71.2% | KM12 colon 35.1%
active: MDA-MB-435 melanoma 9.3%

C=C1C(=O)O[C@H]2[C@H]1CC/C(COC(=O)NCc1ccc(Cn3c(=O)sn(-c4ccccc4)c3=O)cc1)=C\CC[C@@]1(C)O[C@@H]21
active: SW-620 colon -13% | HCT-116 colon 5.85%
inactive: T-47D breast 57.7% | BT-549 breast 51.3% | MDA-MB-435 melanoma 33.4% | MCF7 breast 15.4% | HCC-2998 colon 75.2% | KM12 colon 96.8%

Cc1ccc(NC(=O)c2cc3ccccc3cc2O)c(C)c1
inactive: T-47D breast 97.2% | BT-549 breast 75.9% | MDA-MB-435 melanoma 72.5% | SW-620 colon 78.1% | MCF7 breast 92.7% | HCT-116 colon 75.8% | HCC-2998 colon 96.7% | KM12 colon 83.1%

c1cc(OCCN2CCCCCC2)ccc1CNc1ccc2nc(CCC3CCCCC3)[nH]c2c1
active: MCF7 breast 5.67% | HCC-2998 colon -4.87%
inactive: T-47D breast 31.6% | BT-549 breast 76.5% | MDA-MB-435 melanoma 40.6% | SW-620 colon 28.8% | HCT-116 colon 22.9% | KM12 colon 65.6%

COc1ccccc1/C=C/C(=O)Nc1ccc(F)cc1
inactive: T-47D breast 75.4% | BT-549 breast 108% | MDA-MB-435 melanoma 94% | SW-620 colon 103% | MCF7 breast 64.4% | HCT-116 colon 88.1% | HCC-2998 colon 111% | KM12 colon 91.3%

O=C(Nc1cc(Cl)cc(Cl)c1)Oc1c(Cl)c(Cl)c(Cl)c(Cl)c1Cl
inactive: T-47D breast 77.5% | BT-549 breast 74.9% | MDA-MB-435 melanoma 75.9% | SW-620 colon 88.3% | MCF7 breast 83% | HCT-116 colon 62.1% | HCC-2998 colon 93.4% | KM12 colon 83.3%

COc1ccc(C2[C@@H](c3ccccc3)C(=O)N2c2cc(OC)c(OC)c(OC)c2)cc1F (stereo partly drawn)
active: BT-549 breast -2.79% | MDA-MB-435 melanoma -23% | HCT-116 colon 3.36%
inactive: T-47D breast 61.7% | SW-620 colon 24.2% | MCF7 breast 12.5% | HCC-2998 colon 15.1% | KM12 colon 13.2%

O=C(CSc1nnnn1-c1ccccc1)Nc1ccc(Oc2ccccc2)cc1
inactive: T-47D breast 90.9% | BT-549 breast 112% | MDA-MB-435 melanoma 106% | SW-620 colon 98.9% | MCF7 breast 102% | HCT-116 colon 104% | HCC-2998 colon 100% | KM12 colon 99.4%

Cn1c(=O)c2[nH]c(SC/C(=N/O)c3ccc(Br)cc3)nc2n(C)c1=O
inactive: T-47D breast 23.1% | BT-549 breast 28.3% | MDA-MB-435 melanoma 52% | SW-620 colon 92.7% | MCF7 breast 69.1% | HCT-116 colon 28.3% | HCC-2998 colon 16.8% | KM12 colon 56.9%
